The entries come from a sample that favours hits as a whole.
TbPYK inhibitor: inhibitors of Trypanosoma brucei pyruvate kinase; 410,000 tested, 0.12% active; Q57TT1; Potency, µM (top dose mostly 76.8 µM), inactives show at the highest dose activity, negative = inhibition, actives largely listed as inhibitors; TbPYK enzyme, Kinase-Glo Plus ATP luminescence, 45 min; AID 624173; also: potency is read from the fitted curve at half-maximal effect; % is scaled to controls: 0 for no effect and ±100 for the full control effect; nearly all actives have a fitted effect of over 50% in size
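Activity of T. brucei pyruvate kinase was followed by Kinase-Glo Plus luminescence after the enzyme reacted 45 min at room temperature with 130 uM ADP (final) and substrate. Test compounds were added before ADP at multiple concentrations.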
Giardia FBPA inh: Giardia lamblia aldolase inhibition; 290,000 tested, 0.71% active; Potency, µM (highest dose often 59.6 µM), for the others: at the highest dose activity, negative = inhibition, usual class: inhibitors; purified Giardia FBPA; AID 2451; A8B2U2; also: potency is read from the fitted curve at half-maximal effect; % is scaled to controls: 0 for no effect and ±100 for the full control effect; nearly all actives have a fitted effect of over 55% in size
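40 nM FBPA preincubated 10 min at RT with compound (up to 57.5 uM final), then substrate plus GAPDH/TPI/NAD/arsenate coupling and diaphorase/resazurin added. Fluorescence read after 20 min at RT, 525/598 nm.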
RE007 growth inh: less growth of the S. pombe RE007 Vpr strain. S. pombe RE007 Vpr strain, BacTiter-Glo ATP luminescence, 24 h. Potency, µM (titrated, usually from 92.2 µM), for the others: at the highest dose activity change, negative = less growth, hits mostly inhibitors. 360,000 tested, 0.21% active. AID 651644; active = well fitted falling curve with a large enough effect; inconclusive = small, poorly fitted or top-dose-only effect; inactive = no such curve, though single readings can be large or run the other way; also: potency is read from the fitted curve at half-maximal effect; % is scaled to controls: 0 for no effect and ±100 for the full control effect; nearly all actives have a fitted effect of over 50% in size
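Fission yeast strain RE007, carrying one chromosomally integrated HIV-1 vpr copy, was seeded at OD 0.01 in PMG+AL medium with 23 nL pinned compound. After 24 h at 30 °C and 99% humidity, viability was read by BacTiter-Glo luminescence.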
LmPK inh: blocks Leishmania mexicana pyruvate kinase activity; Potency, µM (doses to about 57.5 µM), without a hit: at the top dose activity change, negative = inhibition, actives largely listed as inhibitors; AID 1721; 290,000 tested, 0.37% active; Q27686; purified LmPK, Kinase-Glo ATP luminescence, 1 h; also: potency is read from the fitted curve at half-maximal effect; % is scaled to controls: 0 for no effect and ±100 for the full control effect
Target sequence (Q27686 whole entry, looked up): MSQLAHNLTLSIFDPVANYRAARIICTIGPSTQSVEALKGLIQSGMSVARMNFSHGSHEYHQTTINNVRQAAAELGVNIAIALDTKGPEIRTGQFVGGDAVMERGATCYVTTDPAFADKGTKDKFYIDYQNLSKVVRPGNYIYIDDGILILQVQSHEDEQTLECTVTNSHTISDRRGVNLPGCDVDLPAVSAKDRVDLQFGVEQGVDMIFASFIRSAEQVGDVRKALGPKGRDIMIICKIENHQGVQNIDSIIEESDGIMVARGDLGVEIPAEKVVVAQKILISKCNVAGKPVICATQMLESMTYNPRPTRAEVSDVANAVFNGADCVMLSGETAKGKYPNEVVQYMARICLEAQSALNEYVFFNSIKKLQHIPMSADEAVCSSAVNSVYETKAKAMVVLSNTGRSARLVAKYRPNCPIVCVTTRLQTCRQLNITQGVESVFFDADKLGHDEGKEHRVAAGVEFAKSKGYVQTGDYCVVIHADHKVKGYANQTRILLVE
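0.1 nM LmPK, 0.5 mM PEP, 0.1 mM ADP; 50 mM imidazole pH 7.2, 7 mM MgCl2, 50 mM KCl; 1 h RT. Kinase-Glo luminescence readout, normalized to no-enzyme (full inhibition) and uninhibited wells.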
CHX counter: counter-screen for Shiga toxin inhibitors: cycloheximide protein synthesis inhibition. 300,000 tested, 12% active. cell reporter, cycloheximide protein synthesis inhibition counterscreen. max response, %; in the data active = max response mostly above about 13%, no sharp cut-off; inactive = mostly below about 14%; also: read at 38.3 µM for the half of the compounds with a filed dose; 0% is about no effect
Shiga toxin inh: blocks Shiga toxin action in Vero cells. Vero cells, Shiga toxin protein synthesis inhibition reporter. inhibition, % at 38.7 µM. 290,000 tested, 9.2% active. AID 2315; in the data active = inhibition mostly above about 28%, no sharp cut-off; inactive = mostly below about 43%; also: 0% is about no effect
The depositor's hits bear a star; ? = inconclusive; . = no result shown; + = active, no number; ! = not active in a repeat; [ ] = dose if it differs, or a comment. Unless noted, calls follow the shape of the dose curve; as a rule, active = well fitted curve in the direction sought with a large enough effect; inconclusive = small, poorly fitted or top-dose-only effect, or another doubt; inactive = no such curve, though single readings can be large; an effect the other way counts as inactive or inconclusive.

SMILES | TbPYK inhibitor | Giardia FBPA inh | RE007 growth inh | LmPK inh | CHX counter | Shiga toxin inh
CCC(C)(C)NC(=O)CN(Cc1cccs1)C(=O)C(=O)Nc1ccc2c(c1)OCCO2 | 2% | 0% | 14% | 3% | -1 | 44
C#CCSc1nnc(-c2c[nH]c3ccccc23)n1C | -7% | -2% | -2% | -4% | 18* | 2
C=CCNC(=S)NNC(=O)c1cccn(Cc2ccc(Cl)cc2Cl)c1=O | 11µM* | 8% | -4% | 3% | -2 | -19
c1ccc(OCCOCCN2CCOCC2)cc1 | -13% | 2% | -15% | -2% | -2 | -11
COc1ccc(C(=O)N/N=C/c2ccc3cccc(OCc4ccccc4)c3n2)cc1 | 3% | 0% | 11% | -3% | 22* | 61*
Cc1ccc(N2CCN(/N=C/C(Cl)=C/c3ccccc3)CC2)cc1 | -21% | -1% | -14% | 5% | 12 | 32
CCSc1ncc(Cl)c(C(=O)Nc2nc3ccc(S(C)(=O)=O)cc3s2)n1 | 2% | . | . | . | . | .
COC(=O)c1ccc(COc2cccc(OC)c2)o1 | -9% | -1% | 7% | 1% | 22* | 58*
CCCSc1nsc(NC(=O)CC)n1 | -14% | 0% | -7% | ? | 38* | 72*
CCc1cccc(C)c1NC(=O)c1cc(=O)[nH]c2ccc(S(=O)(=O)N3CCOCC3)cc12 | 0% | . | -6% | . | . | .
CCN(CC)c1ccc(/C=N/N2C(=O)c3ccccc3C2=O)cc1 | -9% | 2% | -1% | -11% | 7 | 24
O=C(Oc1ccc2c(c1)OCO2)c1cccs1 | -12% | 2% | -20% | -21% | 27* | 40*
CNS(=O)(=O)/C=C/c1ccccc1 | 5% | 2% | -1% | -1% | 7 | 12
Cc1cccc2cc(C#N)c(NCCNS(=O)(=O)c3ccccc3)nc12 | 3% | -13% | 17% | -4% | -3 | -15
CCN=c1scc(C)n1/N=C/c1cc(Br)c(O)c(Br)c1 | -9% | -25% | -24% | -2% | 20 | 32*
O=C(NCC(c1cccnc1)N1CCN(Cc2ccccc2)CC1)C(=O)Nc1ccc(Cl)cc1 (stereo unspecified) | 5% | . | . | . | . | .
O=C1C=CC2(OCCCO2)C(Br)=C1CO | . | 3% | . | . | . | .
CC(=O)c1ccc(NC(=O)c2cc3nc4c(c(C(F)(F)F)n3n2)CCCC4)cc1 | . | 5% | . | 0% | 38* | 60*
CCCCn1c(-c2cccs2)nc2oc3ccccc3c(=O)c2c1=O | -24% | 3% | 2% | -2% | -2 | -9
Cc1ccc(S(=O)(=O)CCc2nc3ccccc3s2)cc1C | -11% | -7% | -6% | -4% | 13* | 25
COc1ccc(C2=NN(C(=O)CSc3nc4ncc(Cl)cc4[nH]3)C(c3ccco3)C2)cc1 (stereo unspecified) | -19% | -5% | 1% | 2% | 21* | -9
CC(C)OCCCNC(=O)c1ccc(Br)cc1 | . | 4% | 4%[3.69 µM] | -6% | 44* | 83
CCOc1ccc(NC(=S)NCc2cccnc2)cc1 | -4% | 5% | -20% | 0% | 7 | 5
COC/C=C/C1=CC2=CC(=O)C(C)(OC(=O)c3cnc4ccccc4n3)C(=O)C2=CO1 (stereo unspecified) | . | 0% | . | . | . | .
CC(C)NCc1cccc([N+](=O)[O-])c1 | 3% | -24% | 3% | -10% | -4 | -8
SMILES | TbPYK inhibitor | Giardia FBPA inh | RE007 growth inh | LmPK inh | CHX counter | Shiga toxin inh
CN1CCN(C(=O)C2=C[C@H](c3ccccc3)C[C@H](OCc3ccc(CO)cc3)O2)CC1 | -3% | -6% | 7% | 0% | 7.5* | 1
O=C(c1cc(Cl)nc2ccccc12)N(Cc1nnc(-c2ccccc2Cl)o1)C1CC1 | 3% | . | -13% | . | . | .
CCc1ccc(NC(=O)C(=O)NCCc2sc(-c3ccc(OC)c(OC)c3)nc2C)cc1 | -4% | . | . | . | . | .
NCCCC[C@H](NC(=O)[C@@H](Cc1ccccc1)NC(=O)[C@H](Cc1c[nH]c2ccccc12)NC(=O)[C@@H](CCCCN)NC(=O)[C@@H](Cc1c[nH]c2ccccc12)NC(=O)[C@@H](N)Cc1cnc[nH]1)C(N)=O | . | 2% | . | . | -8 | -7
CN(C)CCN(C(=O)c1ccc2c(c1)OCCO2)c1nc2ccc(Cl)cc2s1 | -9% | -4% | -1% | 6%[11.5 µM] | 27* | 36
O=C(N/N=C/c1cccnc1)c1cc(-c2ccccc2)nc2ccccc12 | 0% | -3% | 9% | 1% | -2 | -3
Cc1cccc(NNC(=O)C2CCC2)c1 | 2% | -4% | 27% | -1% | -4 | -8
Cc1ccn2cc(CCNC(=O)CC(C)(C)C)nc2c1 | -2% | -6% | -9% | -4% | 12 | 9
CC(=O)NC(Cc1ccccc1)c1ccc2c(c1)OCCCO2 (stereo unspecified) | -6% | -1% | 19% | 0% | 11 | +
O=C(c1cc2ccccc2oc1=O)N(Cc1ccco1)Cc1cccs1 | -5% | 0% | 19% | 3% | 17* | 20
O=C(Nc1nnc(-c2ccccc2)o1)Nc1ccccc1Cl | 2% | 1% | -12% | 0% | 15* | 17
COc1cccc(NC(=O)CSc2nc3ccccc3nc2N2CCOCC2)c1 | -9% | -7% | 1% | 6% | 24*! | 12
Cc1cc(C(=O)NNC(=O)NC(C)C)no1 | 3% | 8% | -11% | -6% | -3 | 24
O=C(NCc1cccs1)c1ccc2ccccc2n1 | -6% | 3% | -4% | 1% | 32* | 73
CCOC(=O)c1[nH]c(=S)n(-c2ccccc2)c1C(=O)OCC | 2.5µM* | . | -4% | . | . | .
Nc1ccc(-c2nc3cc(N)ccc3o2)cc1 | -2% | 3% | -18% | -2% | 38* | 38*
c1ccc(-c2ncc3c(ccc4ccccc43)n2)cc1 | -13% | 1% | -9% | -17% | 58* | 74*
CN1c2ccccc2C(=O)N2CCc3c([nH]c4ccccc34)C21 (stereo unspecified) | . | 2% | . | . | 1 | 23
O=C(c1ccc(Cl)cc1Cl)n1nnc2ccccc21 | . | 2% | . | . | 2 | -3
Cc1ccc(OCCSc2cc(C)nc(N)n2)cc1 | 2% | 1% | -28% | 1% | 16 | 30
COc1ccc(C2=C(SC)CC2=NC(C)(C)C)cc1 | -3% | -3% | 11% | -2% | 13* | 30
Brc1ccc2[nH]c3nc(SCCN4CCOCC4)nnc3c2c1 | 2% | -1% | 2% | 4% | 0 | -5
Cc1csc(SCC(=O)Nc2ccccc2C)n1 | 2% | . | 12% | . | . | .
O=C(Nc1ccc(Cl)cc1)N1CC1 | -6% | . | -5% | . | . | .
O=C(c1cc2ccccc2[nH]1)N(Cc1cccnc1)CC1CCCN(C2CCCCC2)C1 (stereo unspecified) | 5% | . | -1% | 0% | 15* | 10

Screening data from PubChem BioAssay.
